Source: PubChem BioAssay (NCI)
Compounds without any hit were thinned out: in the full panel of roughly 79,000, 15% have a hit. Calls of active or inactive are those of the source. Rule as the data show it: active = growth inhibition above about 70%; inactive = the rest.

What was measured:
[1] = NCI Yeast Anticancer Drug Screen. Data for the rad52 strain (AID 147);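 also: 0% = growth of vehicle-treated control cultures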; conditions: S. cerevisiae rad52 mutant growth inhibition, stronger effect = higher value
Procedure, shortened: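 Yeast strain carrying a DNA damage repair alteration was exposed to test compounds. Growth inhibition was measured relative to vehicle-treated controls.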

[2] = NCI Yeast Anticancer Drug Screen. Data for the rad50EPP+ strain (AID 151);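 also: 0% = growth of vehicle-treated control cultures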; conditions: S. cerevisiae rad50 mutant strain, stronger effect = higher value
Procedure, shortened: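 Yeast strain carrying rad50 alteration (rad50EPP+) exposed to compounds; growth inhibition measured relative to vehicle-treated controls.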

[3] = NCI Yeast Anticancer Drug Screen. Data for the mgt1 strain (AID 153); conditions: S. cerevisiae mgt1 mutant growth inhibition, stronger effect = higher value
Procedure, shortened: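 Yeast mgt1 strain (DNA repair/cell-cycle alteration panel) exposed to compounds; growth inhibition measured relative to vehicle-treated controls.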

[4] = NCI Yeast Anticancer Drug Screen. Data for the rad50 strain (AID 155);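 also: 0% = growth of vehicle-only cultures of the same strain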; conditions: S. cerevisiae rad50 strain growth inhibition, stronger effect = higher value
Procedure, shortened: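 DNA repair mutant yeast, compound exposure, growth read-out; inhibition is taken relative to vehicle.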

[5] = NCI Yeast Anticancer Drug Screen. Data for the mec2-1 strain (AID 157); conditions: S. cerevisiae mec2-1 strain, stronger effect = higher value
Procedure, shortened: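 mec2-1 yeast strain, carrying an alteration in DNA damage repair or cell cycle control, was exposed to compounds; growth inhibition was measured relative to vehicle-treated controls.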

[6] = NCI Yeast Anticancer Drug Screen. Data for the rad14 strain (AID 159);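 also: 0% = growth of vehicle-treated control cultures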; conditions: S. cerevisiae rad14 strain growth inhibition, stronger effect = higher value
Procedure, shortened: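 DNA repair-defective yeast, compound-exposed; % growth inhibition derived by comparison with vehicle-treated controls.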

[7] = NCI Yeast Anticancer Drug Screen. Data for the sgs1 mgt1 strain (AID 161);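 also: 0% = growth of cultures given vehicle only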; conditions: S. cerevisiae sgs1 mgt1 strain, stronger effect = higher value
Procedure, shortened: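 Percent growth inhibition was derived by comparing compound-exposed mutant yeast with vehicle-exposed cultures. The strain carries alterations in DNA damage repair.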

[8] = NCI Yeast Anticancer Drug Screen. Data for the CLN2oe strain (AID 163);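 also: 0% = growth of vehicle-only control cultures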; conditions: S. cerevisiae CLN2oe strain, stronger effect = higher value
Procedure, shortened: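 Yeast cells carrying a defined cell-cycle control alteration were exposed to test compounds. Growth inhibition was scored against vehicle-treated control cultures.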

[9] = NCI Yeast Anticancer Drug Screen. Data for the cln2 rad14 strain (AID 165);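 also: 0% = growth equal to vehicle treated cultures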; conditions: S. cerevisiae cln2 rad14 strain, stronger effect = higher value
Procedure, shortened: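 Yeast carrying cln2 and rad14 alterations (cell cycle control and DNA damage repair) were exposed to compounds. Growth inhibition was measured against vehicle-treated controls.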

[10] = NCI Yeast Anticancer Drug Screen. Data for the bub3 strain (AID 167); conditions: S. cerevisiae bub3 mutant strain, stronger effect = higher value
Procedure, shortened: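 In this screen, a yeast mutant lacking normal mitotic checkpoint function is challenged with compound. Relative growth versus vehicle gives the inhibition value.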

[11] = NCI Yeast Anticancer Drug Screen. Data for the wt2 strain (AID 169);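 also: 0% = growth of vehicle-treated yeast cultures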; conditions: S. cerevisiae wt2 strain growth inhibition, stronger effect = higher value
Procedure, shortened: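 Yeast cells were exposed to test compounds, and growth inhibition was measured relative to vehicle-treated controls.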

[12] = NCI Yeast Anticancer Drug Screen. Data for the sgs1 strain (AID 173);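 also: 0% = growth of vehicle-only control cultures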; conditions: S. cerevisiae sgs1 mutant, stronger effect = higher value
Procedure, shortened: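 Yeast mutant strains carrying defined defects in DNA damage repair or cell cycle control were exposed to test compounds. Growth inhibition was scored against vehicle-treated controls.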

[13] = NCI Yeast Anticancer Drug Screen. Data for the mlh1 rad18 strain (AID 175); conditions: S. cerevisiae mlh1 rad18 strain growth inhibition, stronger effect = higher value
Procedure, shortened: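 Growth inhibition of the yeast strain was measured after compound exposure and expressed relative to vehicle-treated controls. The strain carries defined defects in DNA damage repair.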

[14] = NCI Yeast Anticancer Drug Screen. Data for the rad18 strain (AID 177); conditions: S. cerevisiae rad18 mutant growth inhibition, stronger effect = higher value
Procedure, shortened: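 Yeast carrying a defined DNA damage repair alteration were exposed to compounds. Growth inhibition was expressed relative to vehicle-treated controls.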

[15] = NCI Yeast Anticancer Drug Screen. Data for the wt1 strain (AID 149);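 also: 0% = growth of vehicle-treated wt1 cultures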; conditions: S. cerevisiae wt1 strain (SPY 50644) growth inhibition, stronger effect = higher value
Procedure, shortened: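 wt1 strain grown with compound or vehicle; inhibition taken from the growth difference.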

[16] = NCI Yeast Anticancer Drug Screen. Data for the mlh1 strain (AID 171);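 also: 0% = growth of vehicle-treated control cultures of the same strain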; conditions: S. cerevisiae mlh1 strain growth inhibition, stronger effect = higher value
Procedure, shortened: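 Yeast carrying a defined genetic alteration in DNA damage repair or cell cycle control were exposed to test compounds. Growth inhibition was measured relative to vehicle-treated controls.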

[17] = at 5.0 µM (retest, dose inferred, filed as 0.5)
[18] = at 50.0 µM (retest, dose inferred, filed as 5.0)

Measured: growth inhibition

CCCCCCCCCCCC1=C(O)C(=O)C=C(O)C1=O
inactive: [1]; at 1.2 µM -7% | [1]; at 3.7 µM -2% | [1]; at 11.0 µM 68% | [2]; at 1.2 µM -5% | [2]; at 3.7 µM -14% | [2]; at 11.0 µM 31% | [3]; at 1.2 µM -3% | [3]; at 3.7 µM -5% | [3]; at 11.0 µM 22% | [4]; at 1.2 µM -15% | [4]; at 3.7 µM -15% | [4]; [17] 32% | [4]; at 11.0 µM 36% | [4]; at 50.0 µM 46.5% | [5]; at 1.2 µM -7% | [5]; at 3.7 µM -4% | [5]; [17] 9% | [5]; at 11.0 µM 63% | [5]; at 50.0 µM 37.9% | [6]; at 1.2 µM 2% | [6]; at 3.7 µM 0% | [7]; [17] 30% | [7]; at 50.0 µM 46.9% | [8]; at 1.2 µM -7% | [8]; at 3.7 µM -17% | [8]; at 11.0 µM 63% | [9]; [17] -11% | [9]; at 50.0 µM 35.9% | [10]; at 1.2 µM -10% | [10]; at 3.7 µM -4% | [10]; at 11.0 µM 54% | [10]; at 50.0 µM 57% | [11]; at 1.2 µM 3% | [11]; at 3.7 µM 8% | [12]; at 1.2 µM -19% | [12]; at 3.7 µM -11% | [12]; at 11.0 µM 46% | [13]; [17] 41% | [14]; at 1.2 µM -9% | [14]; at 3.7 µM -6% | [14]; at 11.0 µM 64%
active: [1]; at 33.0 µM 88% | [1]; at 100.0 µM 94% | [2]; at 33.0 µM 79% | [2]; at 100.0 µM 84% | [3]; at 33.0 µM 89% | [3]; at 100.0 µM 91% | [4]; at 33.0 µM 94% | [4]; [18] 79% | [4]; at 100.0 µM 93% | [5]; at 33.0 µM 94% | [5]; [18] 90% | [5]; at 100.0 µM 95% | [6]; at 11.0 µM 80% | [6]; at 33.0 µM 96% | [6]; at 100.0 µM 80% | [7]; [18] 85% | [8]; at 33.0 µM 93% | [8]; at 100.0 µM 91% | [9]; [18] 88% | [10]; [17] 81% | [10]; at 33.0 µM 96% | [10]; [18] 89% | [10]; at 100.0 µM 95% | [11]; at 11.0 µM 79% | [11]; at 33.0 µM 96% | [11]; at 100.0 µM 81% | [12]; at 33.0 µM 95% | [12]; at 100.0 µM 89% | [13]; [18] 90% | [13]; at 50.0 µM 72.3% | [14]; at 33.0 µM 95% | [14]; at 100.0 µM 92%

O=C(OCCN1CCCCCC1)C(c1ccsc1)C1CCCCC1 (stereo unspecified)
inactive: [15]; at 1.2 µM -67% | [15]; at 3.7 µM 13% | [15]; at 11.0 µM 16% | [15]; at 33.0 µM 19% | [15]; at 100.0 µM 19% | [2]; at 1.2 µM -1% | [2]; at 3.7 µM -1% | [2]; at 11.0 µM -1% | [2]; at 33.0 µM 0% | [2]; at 100.0 µM 2% | [3]; at 1.2 µM 8% | [3]; at 3.7 µM 21% | [3]; at 11.0 µM 34% | [3]; at 33.0 µM 36% | [3]; at 100.0 µM 37% | [4]; at 1.2 µM 11% | [4]; at 3.7 µM 17% | [4]; [17] 13% | [4]; at 11.0 µM 25% | [4]; at 33.0 µM 29% | [4]; [18] 39% | [4]; at 100.0 µM 46% | [5]; at 1.2 µM 3% | [5]; at 3.7 µM 10% | [5]; [17] -5% | [5]; at 11.0 µM 17% | [5]; at 33.0 µM 27% | [5]; [18] 13% | [5]; at 50.0 µM 33.4% | [5]; at 100.0 µM 32% | [6]; at 1.2 µM 35% | [6]; at 3.7 µM 36% | [6]; at 11.0 µM 40% | [6]; at 33.0 µM 43% | [6]; at 100.0 µM 52% | [7]; [17] 4% | [7]; [18] 55% | [8]; at 1.2 µM 10% | [8]; at 3.7 µM 32% | [8]; at 11.0 µM 51% | [8]; at 33.0 µM 57% | [9]; [18] 49% | [9]; at 50.0 µM 63.5% | [10]; at 1.2 µM 4% | [10]; at 3.7 µM 14% | [10]; [17] 61% | [10]; at 11.0 µM 37% | [10]; at 33.0 µM 58% | [11]; at 1.2 µM 6% | [11]; at 3.7 µM 17% | [11]; at 11.0 µM 22% | [11]; at 33.0 µM 39% | [16]; at 1.2 µM 8% | [16]; at 3.7 µM 21% | [16]; at 11.0 µM 24% | [16]; at 33.0 µM 29% | [16]; at 100.0 µM 35% | [12]; at 1.2 µM 17% | [12]; at 3.7 µM 29% | [12]; at 11.0 µM 34% | [12]; at 33.0 µM 31% | [12]; at 100.0 µM 40% | [13]; [17] 2% | [13]; [18] 33% | [14]; at 1.2 µM 7% | [14]; at 3.7 µM 18% | [14]; at 11.0 µM 34% | [14]; at 33.0 µM 34% | [14]; at 100.0 µM 43%
active: [4]; at 50.0 µM 81.9% | [7]; at 50.0 µM 84% | [8]; at 100.0 µM 72% | [9]; [17] 81% | [10]; [18] 88% | [10]; at 50.0 µM 83% | [10]; at 100.0 µM 79% | [11]; at 100.0 µM 72% | [13]; at 50.0 µM 79.4%

CN(N=O)N1C(=O)SCC(c2ccccc2)(c2ccccc2)C1=O
inactive: [15]; at 1.2 µM -3% | [15]; at 3.7 µM -5% | [15]; at 11.0 µM -3% | [15]; at 33.0 µM -3% | [15]; at 100.0 µM 4% | [2]; at 1.2 µM -4% | [2]; at 3.7 µM 0% | [2]; at 11.0 µM 0% | [2]; at 33.0 µM 2% | [2]; at 100.0 µM 3% | [3]; at 1.2 µM -1% | [3]; at 3.7 µM 1% | [3]; at 11.0 µM 1% | [3]; at 33.0 µM -1% | [3]; at 100.0 µM 3% | [4]; at 1.2 µM 3% | [4]; at 3.7 µM 4% | [4]; [17] -26% | [4]; at 11.0 µM 13% | [4]; at 33.0 µM 11% | [4]; [18] 66% | [4]; at 50.0 µM 56% | [4]; at 100.0 µM 37% | [5]; at 1.2 µM 0% | [5]; at 3.7 µM 1% | [5]; [17] 10% | [5]; at 11.0 µM 1% | [5]; at 33.0 µM 5% | [5]; [18] 40% | [5]; at 50.0 µM 32.2%
